This note sets out measurements from ChEMBL document CHEMBL3988442, “University of Dundee, Small-Polar-MMV Screening Library” (2021).

Among all 66,000 compounds or so, about 960 (1.5%) showed an effect of 50% or more. Only a selection was taken, and strong results are over-represented in it overall.

The test system of this experiment is Trypanosoma brucei. The experiment can be described thus: Trypanosoma brucei 72 hour study. The class given is functional, organism-based. On the set-up: scale not given: in the data most compounds retested in dose-response had high values.

On to `CC(C)Nc1nc(N2CCCC2)nc2c1CN(C(C)C)CC2`, for which the “Percent Effect” value (30 µM, 30.03 µM) was 99.66%.

For the compound `CC(C)Nc1nc(N2CCCC2)nc2c1CN(S(C)(=O)=O)CC2`, under “30.3 µM, […]”, the “Percent Effect” value was -6.542%.

Regarding `COCCC(=O)N1CCc2nc(N3CCOCC3)nc(NC(C)C)c2C1`, the “Percent Effect” value (30.3 µM, […]) was -26.7%.

For the compound `CCCN1CCc2nc(N3CCOCC3)nc(NC(C)C)c2C1`, the “Percent Effect” value (30.3 µM, […]) is on record as -24.43%.

For the compound `COc1ccc(Oc2cc(CN)ccn2)cc1`, the “Percent Effect” value (30 µM, 30.03 µM) is given as -27.14%.

`O=C1N(c2ccsc2)CCC12CCCN(c1ncc(F)cn1)C2` (stereo unspecified): the “Percent Effect” value (30.3 µM, […]) is on record as 6.515%.

As for `CC(C)(C)n1ncc(NCCc2ccccc2C(F)(F)F)c(Cl)c1=O`, the “Percent Effect” value (30 µM, 30.03 µM) was -22.16%.

As to `COC(C)(C)C(=O)N1CCC(c2cc(CN(C)C)n(C)n2)CC1.Cl`, the “Percent Effect” value (30.3 µM, […]) was -10.49%.

For the compound `Cc1ccc(CN2Cc3c(cnn3C)C(COCC3CC3)C2)s1` (stereo unspecified), the “Percent Effect” value (30 µM, 30.03 µM) is listed as 38.62%.

As to `CC(C)=CCN1C(=O)[C@H]2CC[C@@H]1CN(C(=O)CCc1nc(Cl)n[nH]1)C2`, the “Percent Effect” value (30 µM, 30.03 µM) is given as -4.584%.

In the case of `COC(=O)CN1CC2(CCNCC2)COc2ccccc2S1(=O)=O.O=C(O)C(F)(F)F`, the “Percent Effect” value (30 µM, 30.03 µM) is reported as -19.66%.

Take `Br.CCOc1ccc(Br)cc1C1CCCN1` (stereo unspecified): the “Percent Effect” value (30 µM, 30.03 µM) is reported as -44.26%.

Regarding `CC(C)OCCCN(CC(=O)N1CCNCC1)C(=O)c1ccc(F)cc1.O=C(O)C(F)(F)F`, under “30 µM, 30.03 µM”, the “Percent Effect” value is -6.979%.

`Cc1nc(CN2CCc3nc(N4CCCC4)nc(NC(C)C)c3C2)cs1`: where the note is “30 µM, 30.03 µM”, the “Percent Effect” value is 98.38%.

For `CC(C)Nc1nc(N2CCOCC2)nc2c1CN(Cc1ccoc1)CC2`, the “Percent Effect” value (30 µM, 30.03 µM) came out at 8.067%.

For the compound `Cc1nc(CN2CCc3nc(NC(C)C)nc(C)c3C2)cs1`, the “Percent Effect” value (30 µM, 30.03 µM) is on record as 1.176%.

Consider `CN(CCOc1ccc(Cl)cc1)Cc1ccc(S(=O)(=O)N(C)C)o1`, for which the “Percent Effect” value (30 µM, 30.03 µM) is -22.42%.

Consider `Cn1nc(-c2ccc(Cl)cc2)c(Br)c1C(=O)O`, for which the “Percent Effect” value (30 µM, 30.03 µM) is on record as -21.18%.

As for `Cc1cccc(CN2C(=O)CCC23CCN(C(=O)N2CCCC2)CC3)n1.O=C(O)C(F)(F)F`, for the setting “30.3 µM, […]”, the “Percent Effect” value was -18.36%.

As for `Cc1cc(NCc2ccc(CO)cc2)n2nc(C)cc2n1`, the “Percent Effect” value (30 µM, 30.03 µM) stood at 21.61%.

For `Cc1cc(NCc2ccc(O)cc2)n2nc(C)cc2n1`, the “Percent Effect” value (30 µM, 30.03 µM) is reported as 9.404%.

Consider `Cc1cc(NCc2cccnc2)n2nc(C)cc2n1`, for which the “Percent Effect” value (30 µM, 30.03 µM) was found to be 51.67%.

For the compound `COCCN1CCc2ncnc(-c3ccccc3)c2CC1.O=C(O)C(F)(F)F`, where the note is “30.3 µM, […]”, the “Percent Effect” value is reported as -87.22%.

As for `NC(=O)c1cccc(OCC(=O)NS(=O)(=O)c2ccc3c(c2)CCC3)c1`, where the note is “30.3 µM, […]”, the “Percent Effect” value is listed as -4.37%.

For `CN(Cc1ccco1)C(=O)Nc1cccnc1N1CCCC1`, the “Percent Effect” value (30.3 µM, […]) came out at 18.63%.

For the compound `CCc1ncc(CN(C)C(=O)Nc2cccnc2N2CCCC2)s1`, the “Percent Effect” value (30 µM, 30.03 µM) worked out at 50.09%.

For `CN(Cc1ccsc1)C(=O)Nc1cccnc1N1CCCC1`, the “Percent Effect” value (30 µM, 30.03 µM) is reported as -52.54%.

Take `O=C(O)C(F)(F)F.O=C(c1cc[nH]n1)N1CCC2(CC1)CC(Oc1cccnc1)CO2` (stereo unspecified): the “Percent Effect” value (30 µM, 30.03 µM) was -3.949%.

As for `COc1ccc(Cl)cc1NCC(=O)NCc1cccnc1OC`, the “Percent Effect” value reads like this: (30.3 µM, […]) 74.82%; (10 mM, 10 mM as filed; unlikely as a test dose) -40.14%.

On to `COc1cc(CNC(=O)CNc2cc(Cl)ccc2OC)ccn1`, for which the “Percent Effect” value (30 µM, 30.03 µM) was -27.18%.

As for `COc1ccc(Cl)cc1NCC(=O)NCCNc1ncccn1`, the “Percent Effect” value by setting is: (30.3 µM, […]) -3.8%; (10 mM, 10 mM as filed; unlikely as a test dose) -45.51%.

Consider `CS(=O)(=O)NCc1nnc2n1CCN(Cc1cccs1)CC2.O=C(O)C(F)(F)F`, for which the “Percent Effect” value (30.3 µM, […]) is recorded as -150.1%.

Regarding `Cc1ccc(N2CCC3(CC2)COCCN(c2nccs2)C3)nn1.O=C(O)C(F)(F)F.O=C(O)C(F)(F)F`, the “Percent Effect” value (30 µM, 30.03 µM) is recorded as -12.93%.

With `CCS(=O)(=O)N1CCC2(CC1)COC(COc1cccnc1)C2.O=C(O)C(F)(F)F` (stereo unspecified), where the note is “30.3 µM, […]”, the “Percent Effect” value was found to be 1.349%.

As for `O=C(c1ccccn1)N1CCC2(CC1)COC(COc1cccnc1)C2` (stereo unspecified), the “Percent Effect” value (30 µM, 30.03 µM) is 52.19%.

As to `Cc1ccc(C(=O)N2CCC3(CC2)COC(COc2cccnc2)C3)o1.O=C(O)C(F)(F)F` (stereo unspecified), where the note is “30 µM, 30.03 µM”, the “Percent Effect” value is given as 51.84%.

As for `O=C(O)C(F)(F)F.O=C(c1ccccn1)N1CCC2(CC1)COC(COCC1CC1)C2` (stereo unspecified), for the setting “30 µM, 30.03 µM”, the “Percent Effect” value worked out at 39.74%.

In the case of `Cc1ccc(C(=O)N2CCC3(CC2)COC(COc2ccccn2)C3)o1.O=C(O)C(F)(F)F` (stereo unspecified), where the note is “30.3 µM, […]”, the “Percent Effect” value was determined as 15.32%.

For `CCOCC1CC2(CCN(C(=O)c3ccccn3)CC2)CO1.O=C(O)C(F)(F)F` (stereo unspecified), the “Percent Effect” value (30.3 µM, […]) was 13.92%.

Consider `O=C(O)C(F)(F)F.O=C([C@H]1CCCO1)N1CCCC2(COCCN(c3ccccc3)C2)C1` (stereo partly specified), for which the “Percent Effect” value (30.3 µM, […]) is on record as -14.49%.

`c1ccc(C(CC2CN(Cc3c[nH]cn3)CCO2)c2ccccc2)cc1` (stereo unspecified): where the note is “30.3 µM, […]”, the “Percent Effect” value is on record as 18.17%.

For the compound `CC(=O)N1C[C@@H](c2ccsc2)[C@@H]2CN(Cc3ccccc3C)CC[C@@H]21`, for the setting “30.3 µM, […]”, the “Percent Effect” value is -10.13%.

Turning to `COC(=O)NCc1cc2n(n1)CCCN(C(C)=O)C2`, for the setting “30 µM, 30.03 µM”, the “Percent Effect” value is given as 54.27%.

With `CC(=O)N1CCCn2nc(CNC(=O)N3CCCCC3)cc2C1`, the “Percent Effect” value (30 µM, 30.03 µM) is recorded as -45.6%.

`CC(=O)N1CCCn2nc(CNS(=O)(=O)N3CCCCCC3)cc2C1`: the “Percent Effect” value (30 µM, 30.03 µM) is reported as -5.109%.

With `O=C(c1cccs1)N1CCC2(C1)c1ccccc1S(=O)(=O)N2CC1CC1` (stereo unspecified), the “Percent Effect” value (30 µM, 30.03 µM) is reported as 16.77%.

As to `CCCC(=O)NC(Cc1ccc(C)cc1)c1ccccn1` (stereo unspecified), the “Percent Effect” value (30 µM, 30.03 µM) is listed as -30.99%.

Take `CSCC(=O)NC(Cc1ccc(C)cc1)c1ccccn1` (stereo unspecified): where the note is “30 µM, 30.03 µM”, the “Percent Effect” value is -45.46%.

`Cc1ccc(CC(NC(=O)CN(C)C2CC2)c2ccccn2)cc1` (stereo unspecified): the “Percent Effect” value (30 µM, 30.03 µM) is recorded as 99.62%.
